# Screening data (PubChem BioAssay)
# GLP1R inv ag = acts as inverse agonist at human GLP-1 receptor | P43220 | Potency, µM (doses to about 38.3 µM), inactives show top-dose activity change, negative = inhibition, usual class: inhibitors | 410,000 compounds, 1.6% hits | HEK293 GLP-1R CRE-luciferase, luminescence, 24 h; GLP-1R form is constitutively active; also: % is scaled to controls: 0 for no effect and ±100 for the full control effect; nearly all actives have a fitted effect of over 55% in size
# Target sequence (P43220 whole entry, looked up): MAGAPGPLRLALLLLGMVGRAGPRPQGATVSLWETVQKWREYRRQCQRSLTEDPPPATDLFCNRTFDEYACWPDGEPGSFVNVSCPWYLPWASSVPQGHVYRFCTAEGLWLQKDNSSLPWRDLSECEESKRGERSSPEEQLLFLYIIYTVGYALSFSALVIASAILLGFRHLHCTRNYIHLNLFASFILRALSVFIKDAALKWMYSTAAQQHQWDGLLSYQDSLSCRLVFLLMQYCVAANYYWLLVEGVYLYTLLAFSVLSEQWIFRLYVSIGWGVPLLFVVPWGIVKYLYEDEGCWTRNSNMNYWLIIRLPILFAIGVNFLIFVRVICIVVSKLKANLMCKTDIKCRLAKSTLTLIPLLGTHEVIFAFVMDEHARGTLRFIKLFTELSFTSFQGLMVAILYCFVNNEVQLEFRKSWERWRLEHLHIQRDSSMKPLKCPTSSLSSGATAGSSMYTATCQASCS
#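 Seeding at 200 cells/uL, 12 h culture, 24 hr compound treatment, then luciferase reagent and a luminescence read; cells are HEK293 stably expressing a constitutively active GLP-1R plus cAMP-responsive luciferase.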
# HEK293 tox = cytotoxic in the GLP-1 receptor inverse agonist counter-screen; Potency, µM (titrated, usually from 38.3 µM), inactives show at the highest dose activity change, negative = inhibition, most hits filed as inhibitors; HEK293 cAMP-luciferase reporter cells, luminescence, 24 h; 410,000 compounds, 0.13% hits; AID 624418;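 also: loss of luciferase light is scored as toxicity; % is scaled to controls: 0 for no effect and ±100 for the full control effect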
#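 Compound-treated cells are incubated 24 hr at 37 deg C under 5% CO2 after a 12 hour attachment period, then luciferase detection reagent is added and luminescence is measured following 12 min at room temperature; lowered signal indicates toxicity.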
# VP16 counter = Gal4-VP16 reporter inhibition counter-screen; 310,000 compounds, 3.5% hits; Potency, µM (series often up to 53.6 µM), for the others: at the highest dose activity, negative = inhibition, hits mostly inhibitors; Drosophila S2 Gal4-VP16 UAS-luciferase, luminescence, 20 h;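 also: Gal4-VP16 expression switched on by copper sulfate through the metallothionein promoter; % is scaled to controls: 0 for no effect and ±100 for the full control effect; nearly all actives have a fitted effect of over 50% in size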
# GLP-1R agonist = GLP-1 receptor (human) agonism; 380,000 compounds, 0.007% hits; P43220; Potency, µM (doses to about 45.6 µM), inactives show at the highest dose activation, actives largely listed as activators; AID 624172; HEK293 GLP-1R CRE-luciferase, luminescence, 4-6 h; cells express a hypersensitive GLP-1R form; also: % of control where 0% means no effect
# RORgamma inh = blocks mouse ROR gamma transcriptional activity | Potency, µM (highest dose often 53.6 µM), without a hit: top-dose activity change, negative = inhibition, usual class: inhibitors | 310,000 compounds, 5.4% hits | Drosophila S2 Gal4-RORgamma UAS-luciferase reporter, 20 h; also: % is scaled to controls: 0 for no effect and ±100 for the full control effect; nearly all actives have a fitted effect of over 60% in size
#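 Stable Schneider cell line, Gal4 DNA-binding domain fused to ROR gamma, UAS-luciferase. Cmpd 1 hr RT → CuSO4 700 uM final → 20 hr RT → luciferase reagent 10 min → luminescence.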
# The depositor's hits bear a star; ? = inconclusive; · = no result shown; [ ] = remark or other dose. Shown are actives, neighbours in structure and some others; about 5.9% of the full set was active somewhere. Calls follow the shape of the dose curve; as a rule, active = well fitted curve in the direction sought with a large enough effect; inconclusive = small, poorly fitted or top-dose-only effect, or another doubt; inactive = no such curve, though single readings can be large; an effect the other way counts as inactive or inconclusive. Potency is read from the fitted curve at half-maximal effect.
SMILES,GLP1R inv ag,HEK293 tox,VP16 counter,GLP-1R agonist,RORgamma inh
CN1CCN(S(=O)(=O)c2ccc(-c3ccc(S(=O)(=O)N4CCN(C)CC4)cc3)cc2)CC1,·,·,13%,·,-3%
COc1cc(N=Nc2ccc3ccccc3c2)ccc1O,?,-12%,-29%,20%,13%[1.91 µM]
CCC(=O)NNc1nc2c(Cl)cccc2s1,1%,-1%,6%,-1%,?
Cc1cc(C)n(-c2nc(SCC(=O)O)c3c4c(sc3n2)CCCC4)n1,·,·,-7%,·,?
COc1ccc(C(=O)CC(=O)C(=O)Nc2ccccc2Cl)cc1,9%,2%,3.2µM*,14%,6.3µM*
N#Cc1c(Cl)nsc1NC(=O)c1ccccc1,-24%,-19%,4µM*,-6%,8.9µM*
COc1ccc(CN2CCN(C(=O)CC(C)C)CC2)c(OC)c1OC,-2%,0%,3%,-7%,-1%
Cc1cccc(OCC(=O)N(Cc2ccc(N(C)C)cc2)Cc2ccco2)c1C,10µM*,2%,·,·,·
COC(=O)c1cc(NC(=O)CN(c2ccccc2)S(=O)(=O)N(C)C)ccc1Cl,-7%,6%,·,0%,·
O=c1c2c3c(sc2nc(NCCO)n1-c1ccccc1)CCCC3,?,-1%,-3%,-4%,36%
O=C(/C=C/Nc1cccc(O)c1)c1ccccc1,?,0%,6.3µM*,-4%,5µM*
S=c1[nH]c(-c2ccccc2)cn1/N=C/c1cccc2ccccc12,?,-5%,?,-4%,2.5µM*
COc1ccccc1NC1=C(C)C(=O)CC1,25%,-25%,-4%,-18%,13µM*
CCOC(=O)Cc1csc(NC(=O)c2cc3c(s2)CCCC3)n1,?,3%,-24%,0%,-42%
CC(C)(C)c1nnc(N/N=C/c2ccc(Br)cc2)n(N)c1=O,?,-35%,2.8µM*,-12%,2.8µM*
Cc1ccc(-n2nc(C(=O)N3CCN(c4ccc(F)cc4)CC3)c(=O)n(C)c2=O)cc1,-23%,-6%,·,·,·
O=C(CSc1nnnn1-c1cccnc1)Nc1cccc(Cl)c1,-5%,8%,7%,11%,-5%
[O-][n+]1ccccc1SSc1cccc[n+]1[O-],·,·,0.89µM*,-13%,0.35µM*
O=C(NCCCCN1CCOCC1)c1cc2ccccc2o1,·,·,-5%,·,8%
CC(=O)Oc1ccc2nc(/C=C/c3ccccc3)oc(=O)c2c1,2%,1%,?,-6%,6.3µM*
O=C(Oc1coc(CSc2ncccn2)cc1=O)c1cccc([N+](=O)[O-])c1,20%,-4%,3%,0%,-27%
O=Cc1cn(CCC(=O)O)nc1-c1cccc2ccccc12,-1%,0%,11µM*,5%,3.2µM*
Cn1c(Sc2ccc(Br)cc2)c(C=O)c2ccccc21,4.5µM*,-20%,2%,-23%,21%
COc1ccc(OC2C(O)COC2/C=C/C#Cc2ccc(F)cc2F)cc1 (stereo not given),·,·,-6%[10 µM],·,-33%[10 µM]
COc1ccc(NC(=S)NCc2ccc(Cl)cc2)c(OC)c1,?,17%,?,6%,-12%[1.91 µM]
SMILES,GLP1R inv ag,HEK293 tox,VP16 counter,GLP-1R agonist,RORgamma inh
O=C(c1csnn1)N1CCC2(CC1)CN(c1ccncc1)C2,·,·,-12%,·,-11%
N=C1N=C(N)c2cc3ccccc3cc21,·,·,-6%,-5%[96 µM],-2%
Nc1cccc2nc3ccccc3cc12,?,36%,?,-21%,14µM*
CC(=O)Nc1ccc(Nc2nc(C)c([N+](=O)[O-])c(Nc3ccccc3)n2)cc1,19%,?,13µM*,-14%,?
CO/N=C1/CC2(CC3CC(C/C=C(/C)CC(C)/C=C\C=C4\COC5C(O)C(C)=CC(C(=O)O3)C45O)O2)OC(/C(C)=C/C(C)C)C1C (stereo not given),·,·,·,-4%,·
Cc1ccc(CC(=O)N/N=C/c2ccc(OC(=O)c3ccc([N+](=O)[O-])cc3)cc2)cc1,9%,-5%,11%,-9%,-1%
CNS(=O)(=O)c1cc(N(C)S(=O)(=O)c2ccc(C)cc2)c(C)cc1C,-28%,-3%,10%,3%,-1%
Cc1ccc(NC(=S)NC(NC(=O)c2ccccc2C)C(Cl)(Cl)Cl)c(C)c1 (stereo not given),5.6µM*,?,?,-9%,?
COC(=O)C1=C(C(=O)OC)[C@@H]2N(C)c3ccccc3[C@@]23C[C@@H](C(=O)OC)N(C(=O)c2cccs2)C3=N1,-27%,-11%,-11%,-3%,19%
O=C(O)CCC(=O)Nc1nnc(C(F)(F)F)s1,5%,-13%,-6%,-20%,-16%
N#CCC(=O)NN,·,·,-8%,-2%,-1%
CCOC(=O)CNC(c1ccccc1)c1cc(Br)ccc1NC(=O)c1ccc(Cl)cc1 (stereo not given),-85%,1%,·,·,·
COc1ccc2nc(NC(=O)CCNC(=O)c3ccco3)sc2c1,-9%,4%,·,-4%,·
COc1ccccc1C(=O)NCC1(N2CCN(C)CC2)CCCCC1,6%,38%,·,·,·
Cc1ccc(C(=O)N/N=C\c2ccc[nH]2)cc1[N+](=O)[O-],-29%,?,?,-10%,2µM*
CC(C)CCNC(=S)NC1CCCC1,0%,-11%,?,-5%,2.8µM*
O=S(=O)(NC(=S)NC1CCCCC1)c1ccccc1,9%,2%,?,-4%,4.5µM*
CCOC(=O)c1cnc2ccc(OCC)cc2c1NCc1ccccc1OC,-11%,-14%,?,8%,13µM*
COc1ccc2c(CNC3CCC(C)CC3)c(C(=O)O)n(Cc3ccccc3)c2c1 (stereo not given),-18%,-24%,·,0%,·
Cc1cc(C(=O)NCc2ccc3c(c2)OCO3)ccc1[N+](=O)[O-],2%,6%,5%,0%,18%
Cc1ccc(NC(=O)Cc2cccs2)cc1Cl,?,-2%,?,16%,23%
CN1C/C(=C/c2ccncc2)C(=O)/C(=C/c2ccncc2)C1,6%,-1%,4µM*,0%,13µM*
CC(C)COc1ccc(C(=O)Nc2sc3c(c2C(=O)O)CC(C)(C)OC3)cc1,11µM*,-23%,-12%,1%,5%
Cc1cccc2sc(NNC(=O)c3ccc4c(c3)OCCO4)nc12,?,-17%,13µM*,4%,7.9µM*
